Test results reported in PubChem BioAssay (NCATS).
Results filed as inconclusive are left out. Calls of active or inactive are those of the source. Calls come from the whole dose curve; as a rule, active = well fitted curve in the direction sought with a large enough effect; inconclusive = small, poorly fitted or top-dose-only effect, or another doubt; inactive = no such curve, though single readings can be large; an effect the other way counts as inactive or inconclusive.

What was measured:
KB-3-1 = test: Cytotoxic Profiling of Annotated Libraries Using Quantitative High-Throughput Screening (AID 1296008); conditions: Five cell lines viability, CellTiter-Glo ATP luminescence, 48-72 h; max response: active compounds read low; note: nearly all actives have a fitted effect of over 60% in size; for max response: % is set by controls: 0 for no effect and ±100 for the full control effect
How it was run: (§1)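 Cytotoxicity was measured as CellTiter-Glo ATP luminescence, read after 10 min at room temperature. Compound treatment of the cells lasted 48 or 72 hr at 37 degrees Celsius in a qHTS format.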

NIH3T3 [1] = test: as above; conditions: Five cell lines viability, CellTiter-Glo ATP luminescence, 48-72 h; max response: active compounds read low
How it was run: as §1

NIH3T3 [2] = test: qHTS assay to identify novel small-molecules to repurpose for Merkel cell carcinoma treatment (AID 1296009); conditions: MCC and control cell lines, CellTiter-Glo viability, 72 h; at 44.8 µM (top of the series) unless noted; note: nearly all actives have a fitted effect of over 60% in size
How it was run: (§2)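 Cell viability measured by CellTiter-Glo following 72 hr compound treatment at 37 degree celsius, with NPC and MIPE libraries tested in 8- and 11-point concentration series.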

C33A = test: Primary qHTS to identify gynecologic anti-cancer compounds using libraries of approved drugs and bioactive compounds (AID 1345084); conditions: Gynecologic cancer cell panel viability, ATPlite luminescence, 48 h; series mostly up to 57.5 µM; note: % is set by controls: 0 for no effect and ±100 for the full control effect; nearly all actives have a fitted effect of over 55% in size
How it was run: (§3)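 Measured: luminescence after ATPlite addition (15 min, RT). Exposure: 48 h, 37 C, 5% CO2.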

CAOV3 = test: as above; conditions: Gynecologic cancer cell panel viability, ATPlite luminescence, 48 h; series mostly up to 57.5 µM
How it was run: as §3

CASKI = test: as above; conditions: Gynecologic cancer cell panel viability, ATPlite luminescence, 48 h; series mostly up to 57.5 µM
How it was run: as §3

Es-2 = test: as above; conditions: Gynecologic cancer cell panel viability, ATPlite luminescence, 48 h; series mostly up to 57.5 µM
How it was run: as §3

HeLa = test: as above; conditions: Gynecologic cancer cell panel viability, ATPlite luminescence, 48 h; series mostly up to 57.5 µM
How it was run: as §3

Hek293T [3] = test: as above; conditions: Gynecologic cancer cell panel viability, ATPlite luminescence, 48 h, control line for the selectivity index; series mostly up to 57.5 µM
How it was run: as §3

JEG-3 = test: as above; conditions: Gynecologic cancer cell panel viability, ATPlite luminescence, 48 h; series mostly up to 57.5 µM
How it was run: as §3

OV90 = test: as above; conditions: Gynecologic cancer cell panel viability, ATPlite luminescence, 48 h; series mostly up to 57.5 µM
How it was run: as §3

HEK293T [4] = test: qHTS assay to identify novel small-molecules to repurpose for Merkel cell carcinoma treatment (AID 1296009); conditions: MCC and control cell lines, CellTiter-Glo viability, 72 h; at 44.8 µM (top of the series) unless noted; note: nearly all actives have a fitted effect of over 60% in size
How it was run: as §2

OC[C@H]1O[C@@H](Oc2cc(O)c3c(c2)O[C@@H](c2ccc(O)cc2)[C@H](O)C3)[C@H](O)[C@@H](O)[C@@H]1O
inactive: outcome (KB-3-1) | outcome (NIH3T3 [1]) | outcome (NIH3T3 [2]) inactive [at 17.4 µM] | Potency (C33A) | Potency (CAOV3) | Potency (CASKI) | Potency (Es-2) | Potency (HeLa) | Potency (Hek293T [3]) | Potency (JEG-3) | Potency (OV90)

Nc1nc2c(ncn2[C@@H]2O[C@H](CO)[C@@H](O)[C@H]2O)c(=O)[nH]1
inactive: max response (KB-3-1) 4.1% | outcome (NIH3T3 [1]) | outcome (NIH3T3 [2]) | Potency (C33A) | Potency (CAOV3) | Potency (CASKI) | Potency (Es-2) | Potency (HeLa) | Potency (Hek293T [3]) | Potency (JEG-3) | Potency (OV90)

CN(C)CC1CCOC1(c1ccccc1)c1ccccc1 (centres undefined)
inactive: max response (KB-3-1) 5.01% | outcome (NIH3T3 [1]) | outcome (NIH3T3 [2]) inactive [at 17.4 µM] | Potency (C33A) | Potency (CAOV3) | Potency (CASKI) | Potency (Es-2) | Potency (HeLa) | Potency (Hek293T [3]) | Potency (JEG-3) | Potency (OV90)

CC(C)C[C@H](CC(=O)NO)C(=O)N[C@H](C(=O)N[C@@H](C)C(=O)NCCN)C(C)(C)C
inactive: outcome (KB-3-1) | outcome (NIH3T3 [1]) | outcome (NIH3T3 [2]) inactive [at 9.27 µM] | activity change, negative = cytotoxicity (C33A) 18.9% [at 11.6 µM] | activity change, negative = cytotoxicity (CAOV3) 17.3% [at 11.6 µM] | activity change, negative = cytotoxicity (CASKI) 5.02% [at 11.6 µM] | activity change, negative = cytotoxicity (Es-2) 10.1% [at 11.6 µM] | activity change, negative = cytotoxicity (HeLa) 11.1% [at 11.6 µM] | activity change, negative = cytotoxicity (Hek293T [3]) 15.9% [at 11.6 µM] | activity change, negative = cytotoxicity (JEG-3) 0.977% [at 11.6 µM] | activity change, negative = cytotoxicity (OV90) 19.6% [at 11.6 µM]

C[C@]12C[C@@H](O)[C@@H]3C[C@@]1(O[C@@H]1O[C@H](CO)[C@@H](O)[C@H](O)[C@H]1O)[C@]3(COC(=O)c1ccccc1)C(=O)O2
inactive: max response (KB-3-1) 4.54% | outcome (NIH3T3 [1]) | outcome (HEK293T [4]) inactive [at 17.4 µM] | outcome (NIH3T3 [2]) inactive [at 17.4 µM] | Potency (C33A) | Potency (CASKI) | Potency (Es-2) | Potency (HeLa) | Potency (Hek293T [3]) | Potency (JEG-3) | Potency (OV90)

COc1ccc(CN2C(=O)C(=O)c3cc(S(=O)(=O)N4CCC[C@H]4COc4cccnc4)ccc32)cc1
inactive: outcome (KB-3-1) | outcome (NIH3T3 [1]) | outcome (HEK293T [4]) | outcome (NIH3T3 [2]) | Potency (C33A) | Potency (CAOV3) | Potency (CASKI) | Potency (Es-2) | Potency (HeLa) | Potency (Hek293T [3]) | Potency (JEG-3) | Potency (OV90)

CC1C=CC2CCCCC2C1CCC1CC(O)CC(=O)O1 (centres undefined)
inactive: max response (KB-3-1) 3.85% | max response (NIH3T3 [1]) -16% | outcome (HEK293T [4]) | Potency (C33A) | Potency (CAOV3) | Potency (CASKI) | Potency (Es-2) | Potency (HeLa) | Potency (Hek293T [3]) | Potency (JEG-3) | Potency (OV90)

CCCCOC(=O)NC(=O)C1c2ccccc2Oc2ccccc21
inactive: max response (KB-3-1) 2.73% | max response (NIH3T3 [1]) -5.65% | outcome (HEK293T [4]) | Potency (C33A) | Potency (CAOV3) | Potency (CASKI) | Potency (Es-2) | Potency (HeLa) | Potency (Hek293T [3]) | Potency (JEG-3) | Potency (OV90)

COC(=O)C12CCC(C)C(C)C1C1=CCC3C4(C)CCC(OC(C)=O)C(C)(C)C4CCC3(C)C1(C)CC2 (centres undefined)
inactive: max response (KB-3-1) 5.8% | outcome (NIH3T3 [1]) | outcome (NIH3T3 [2]) inactive [at 17.4 µM] | Potency (C33A) | Potency (CAOV3) | Potency (CASKI) | Potency (Es-2) | Potency (HeLa) | Potency (Hek293T [3]) | Potency (JEG-3) | Potency (OV90)

CC1(C)C[C@H](O)C[C@@]2(C)OC(=O)C=C12
inactive: outcome (KB-3-1) | max response (NIH3T3 [1]) 2.91% | outcome (HEK293T [4]) inactive [at 92 µM] | Potency (C33A) | Potency (CAOV3) | Potency (CASKI) | Potency (Es-2) | Potency (HeLa) | Potency (Hek293T [3]) | Potency (JEG-3) | Potency (OV90)

CN(C)CCn1cc(S(=O)(=O)c2cccc(F)c2)c2cccnc21
inactive: max response (KB-3-1) 1.25% | max response (NIH3T3 [1]) -4.92% | outcome (HEK293T [4]) | Potency (C33A) | Potency (CASKI) | Potency (Es-2) | Potency (HeLa) | Potency (Hek293T [3]) | Potency (JEG-3) | Potency (OV90)

CC(C)/C=C1\NC(=O)C(C(C)C)n2c1nc1c(c2=O)C=CC=CO1 (centres undefined)
inactive: max response (KB-3-1) 4.42% | outcome (NIH3T3 [1]) | outcome (NIH3T3 [2]) | Potency (C33A) | Potency (CAOV3) | Potency (CASKI) | Potency (Es-2) | Potency (HeLa) | Potency (Hek293T [3]) | Potency (JEG-3) | Potency (OV90)

C[C@H](C(=O)NC1CCCC1)N(C(=O)Cn1nnc(-c2ccc3c(c2)OCO3)n1)C1CCCCC1
inactive: max response (KB-3-1) 5.01% | outcome (NIH3T3 [1]) | outcome (NIH3T3 [2]) | Potency (C33A) | Potency (CAOV3) | Potency (CASKI) | Potency (Es-2) | Potency (HeLa) | Potency (Hek293T [3]) | Potency (JEG-3) | Potency (OV90)

CC(=O)C=C=C1C(C)(C)CC(O[C@@H]2O[C@H](CO)[C@@H](O)[C@H](O)[C@H]2O)CC1(C)O (some centres undefined)
inactive: max response (KB-3-1) 0.592% | max response (NIH3T3 [1]) 4.66% | outcome (HEK293T [4]) | Potency (C33A) | Potency (CAOV3) | Potency (CASKI) | Potency (Es-2) | Potency (HeLa) | Potency (Hek293T [3]) | Potency (JEG-3) | Potency (OV90)

COC(=O)C1=CO[C@@H](O[C@@H]2O[C@H](CO)[C@@H](O)[C@H](O)[C@H]2O)[C@@H]2C(CO)=CC[C@]12O
inactive: max response (KB-3-1) 9.91% | max response (NIH3T3 [1]) 1.93% | outcome (HEK293T [4]) inactive [at 17.4 µM] | Potency (C33A) | Potency (CASKI) | Potency (Es-2) | Potency (HeLa) | Potency (Hek293T [3]) | Potency (JEG-3) | Potency (OV90)
